Measurements published in paper PMC7862700, “An all-to-all approach to the identification of sequence-specific readers for epigenetic DNA modifications on cytosine”.

Legend:
Experiment in all cases: DAPPL (digital affinity profiling via proximity ligation, sequencing); 10 mM Tris-HCl pH 7.5, 50 mM NaCl, 1 mM DTT, 4% glycerol, room temperature, 30 min; GST-TFs on glutathione beads, 16-mer random dsDNA library, 0.1% formaldehyde crosslink after washing; high values mean tight binding
Conditions in all cases: protein: recombinant; tags: N-terminal GST; dsDNA, one strand shown
FEV = molecular target: T1, FEV (Homo sapiens, UniProt Q99581 1-238)
T1 sequence: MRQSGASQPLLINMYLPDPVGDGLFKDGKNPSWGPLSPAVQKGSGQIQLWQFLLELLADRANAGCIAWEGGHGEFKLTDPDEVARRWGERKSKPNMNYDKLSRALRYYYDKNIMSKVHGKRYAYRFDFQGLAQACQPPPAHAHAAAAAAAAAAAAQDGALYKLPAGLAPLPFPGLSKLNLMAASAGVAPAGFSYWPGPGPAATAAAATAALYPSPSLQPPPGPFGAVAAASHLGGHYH
Method in brief: (§1)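 Binding signal is given per hexamer as its read frequency for a factor divided by its frequency in the tag-only sample. GST-fused human transcription factors were expressed in yeast, captured on glutathione beads, barcoded with DNA and pooled with that sample, then incubated with 200 nmole of a 16-mer random double-stranded DNA library in Tris/NaCl/DTT/glycerol buffer for 30 min at room temperature. The pools were then washed, crosslinked, proximity-ligated, amplified by PCR and sequenced on an Illumina NextSeq500.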

ETV5 = ETV5 (Homo sapiens, UniProt P41161 1-510)
Chain of ETV5 (P41161 whole entry): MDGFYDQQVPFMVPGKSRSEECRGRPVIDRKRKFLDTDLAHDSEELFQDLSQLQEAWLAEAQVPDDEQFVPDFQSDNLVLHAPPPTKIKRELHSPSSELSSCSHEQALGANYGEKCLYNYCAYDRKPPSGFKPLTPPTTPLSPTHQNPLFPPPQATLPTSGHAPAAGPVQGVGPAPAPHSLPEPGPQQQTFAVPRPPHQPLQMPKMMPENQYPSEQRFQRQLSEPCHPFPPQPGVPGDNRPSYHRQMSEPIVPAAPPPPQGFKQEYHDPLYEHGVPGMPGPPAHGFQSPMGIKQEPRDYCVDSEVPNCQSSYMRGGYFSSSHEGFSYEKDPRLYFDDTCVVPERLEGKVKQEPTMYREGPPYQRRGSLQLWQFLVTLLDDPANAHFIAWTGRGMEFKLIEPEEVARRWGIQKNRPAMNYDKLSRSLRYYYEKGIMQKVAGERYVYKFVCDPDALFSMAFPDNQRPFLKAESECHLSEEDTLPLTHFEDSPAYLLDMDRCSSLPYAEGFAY
Method in brief: as §1

SPIC = molecular target: T2, SPIC (Homo sapiens, UniProt Q8N5J4 1-248)
T2 sequence: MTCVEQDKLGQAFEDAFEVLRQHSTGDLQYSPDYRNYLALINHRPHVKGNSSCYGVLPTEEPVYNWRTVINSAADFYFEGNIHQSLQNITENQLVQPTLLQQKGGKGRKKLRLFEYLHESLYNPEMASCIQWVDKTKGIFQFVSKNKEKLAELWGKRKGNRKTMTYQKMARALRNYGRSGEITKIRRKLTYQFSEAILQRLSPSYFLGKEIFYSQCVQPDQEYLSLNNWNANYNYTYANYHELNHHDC
Method in brief: as §1

ELF4 = ELF4 (Homo sapiens, UniProt Q99607 1-663)
Chain of ELF4 (Q99607 whole entry): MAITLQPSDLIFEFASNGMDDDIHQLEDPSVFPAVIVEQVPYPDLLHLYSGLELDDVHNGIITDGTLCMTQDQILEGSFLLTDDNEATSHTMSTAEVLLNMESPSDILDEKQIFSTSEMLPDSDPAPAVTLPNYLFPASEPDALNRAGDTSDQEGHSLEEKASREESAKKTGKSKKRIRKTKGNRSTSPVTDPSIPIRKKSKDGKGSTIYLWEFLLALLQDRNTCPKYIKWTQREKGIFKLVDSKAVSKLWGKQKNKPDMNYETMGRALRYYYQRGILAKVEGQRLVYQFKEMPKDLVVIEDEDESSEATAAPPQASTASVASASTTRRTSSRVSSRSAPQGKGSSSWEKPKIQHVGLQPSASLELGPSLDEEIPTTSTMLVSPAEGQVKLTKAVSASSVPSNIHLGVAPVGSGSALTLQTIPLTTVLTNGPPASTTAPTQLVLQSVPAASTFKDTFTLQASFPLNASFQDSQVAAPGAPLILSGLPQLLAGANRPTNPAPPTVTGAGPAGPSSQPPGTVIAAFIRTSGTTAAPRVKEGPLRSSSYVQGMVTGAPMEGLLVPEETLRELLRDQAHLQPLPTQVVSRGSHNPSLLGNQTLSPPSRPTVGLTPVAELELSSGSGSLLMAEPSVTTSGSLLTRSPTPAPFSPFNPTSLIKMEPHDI
Method in brief: as §1

ELK4 = molecular target: T3, ELK4 (Homo sapiens, UniProt P28324-2 1-405)
T3 sequence: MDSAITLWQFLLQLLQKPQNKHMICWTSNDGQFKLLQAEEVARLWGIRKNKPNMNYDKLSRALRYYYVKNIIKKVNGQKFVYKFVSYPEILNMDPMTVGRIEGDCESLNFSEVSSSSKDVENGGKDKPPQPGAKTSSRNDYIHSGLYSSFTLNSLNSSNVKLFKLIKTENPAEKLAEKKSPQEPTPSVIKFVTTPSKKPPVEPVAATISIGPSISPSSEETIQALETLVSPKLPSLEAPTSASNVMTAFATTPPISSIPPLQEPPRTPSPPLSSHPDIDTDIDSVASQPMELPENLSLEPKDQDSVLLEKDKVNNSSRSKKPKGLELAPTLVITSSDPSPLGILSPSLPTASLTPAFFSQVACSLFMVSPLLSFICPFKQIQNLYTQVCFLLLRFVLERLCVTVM
Method in brief: as §1

ETV2 = molecular target: T4, ETV2 (Homo sapiens, UniProt O00321 1-342)
T4 sequence: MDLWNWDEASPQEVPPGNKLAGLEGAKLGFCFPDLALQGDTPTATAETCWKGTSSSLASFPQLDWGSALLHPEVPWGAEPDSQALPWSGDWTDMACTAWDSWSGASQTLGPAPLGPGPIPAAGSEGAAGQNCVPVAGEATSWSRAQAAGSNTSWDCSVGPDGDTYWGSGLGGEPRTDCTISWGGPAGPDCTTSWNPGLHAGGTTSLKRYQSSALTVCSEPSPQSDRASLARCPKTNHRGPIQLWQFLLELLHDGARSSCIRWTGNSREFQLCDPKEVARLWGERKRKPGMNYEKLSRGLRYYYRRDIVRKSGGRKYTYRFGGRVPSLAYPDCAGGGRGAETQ
Method in brief: as §1

ELF3 = molecular target: T5, ELF3 (Homo sapiens, UniProt P78545 1-371)
T5 sequence: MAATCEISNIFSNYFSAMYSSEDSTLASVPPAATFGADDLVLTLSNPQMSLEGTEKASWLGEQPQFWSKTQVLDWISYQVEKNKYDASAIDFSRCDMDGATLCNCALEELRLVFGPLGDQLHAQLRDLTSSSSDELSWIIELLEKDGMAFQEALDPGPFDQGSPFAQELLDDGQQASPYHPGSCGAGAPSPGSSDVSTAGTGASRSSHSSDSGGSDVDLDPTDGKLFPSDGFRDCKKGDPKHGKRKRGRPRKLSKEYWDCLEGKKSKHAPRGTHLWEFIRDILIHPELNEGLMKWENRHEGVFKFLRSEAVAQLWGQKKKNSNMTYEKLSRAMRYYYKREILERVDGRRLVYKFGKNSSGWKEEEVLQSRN
Method in brief: as §1

ETV1 = ETV1 (Homo sapiens, UniProt P50549 1-477)
Chain of ETV1 (P50549 whole entry): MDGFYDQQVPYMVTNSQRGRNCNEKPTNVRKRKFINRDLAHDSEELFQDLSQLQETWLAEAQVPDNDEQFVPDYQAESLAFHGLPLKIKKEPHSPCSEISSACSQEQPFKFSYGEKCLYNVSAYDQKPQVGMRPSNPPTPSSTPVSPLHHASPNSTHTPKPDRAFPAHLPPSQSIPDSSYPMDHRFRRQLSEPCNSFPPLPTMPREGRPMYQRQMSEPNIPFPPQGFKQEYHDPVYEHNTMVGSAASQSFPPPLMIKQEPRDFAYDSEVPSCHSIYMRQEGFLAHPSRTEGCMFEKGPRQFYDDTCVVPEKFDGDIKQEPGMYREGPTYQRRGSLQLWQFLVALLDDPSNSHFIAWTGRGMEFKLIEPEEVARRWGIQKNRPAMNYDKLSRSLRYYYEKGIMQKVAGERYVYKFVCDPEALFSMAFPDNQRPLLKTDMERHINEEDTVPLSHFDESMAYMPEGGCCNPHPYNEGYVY
Method in brief: as §1

ERF = molecular target: T6, ERF (Homo sapiens, UniProt P50548 1-548)
T6 sequence: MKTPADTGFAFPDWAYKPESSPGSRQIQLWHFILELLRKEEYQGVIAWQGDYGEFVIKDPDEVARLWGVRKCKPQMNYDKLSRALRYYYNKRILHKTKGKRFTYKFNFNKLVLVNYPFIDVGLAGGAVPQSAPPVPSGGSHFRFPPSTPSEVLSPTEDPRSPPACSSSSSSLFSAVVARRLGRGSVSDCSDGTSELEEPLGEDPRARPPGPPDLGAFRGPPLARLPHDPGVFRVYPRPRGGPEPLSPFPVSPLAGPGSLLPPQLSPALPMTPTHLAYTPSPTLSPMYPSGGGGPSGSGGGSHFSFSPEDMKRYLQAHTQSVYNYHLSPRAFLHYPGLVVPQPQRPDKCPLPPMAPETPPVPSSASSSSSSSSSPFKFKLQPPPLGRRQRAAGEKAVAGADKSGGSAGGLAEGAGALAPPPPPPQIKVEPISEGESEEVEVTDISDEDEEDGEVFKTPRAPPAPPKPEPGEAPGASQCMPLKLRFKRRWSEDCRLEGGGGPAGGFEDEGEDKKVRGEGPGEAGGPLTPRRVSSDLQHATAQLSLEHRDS
Method in brief: as §1

ETV3L = molecular target: T7, ETV3L (Homo sapiens, UniProt Q6ZN32 1-361)
T7 sequence: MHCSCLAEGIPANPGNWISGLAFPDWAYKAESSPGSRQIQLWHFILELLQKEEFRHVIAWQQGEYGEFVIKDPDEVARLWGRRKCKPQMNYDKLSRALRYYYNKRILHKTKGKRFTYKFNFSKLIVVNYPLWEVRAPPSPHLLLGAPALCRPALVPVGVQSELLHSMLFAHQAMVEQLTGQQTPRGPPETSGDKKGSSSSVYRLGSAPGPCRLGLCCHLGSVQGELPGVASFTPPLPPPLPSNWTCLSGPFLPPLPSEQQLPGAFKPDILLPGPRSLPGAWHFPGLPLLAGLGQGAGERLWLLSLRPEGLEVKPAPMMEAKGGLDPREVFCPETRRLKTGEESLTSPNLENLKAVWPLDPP
Method in brief: as §1

ETS2 = molecular target: T8, ETS2 (Homo sapiens, UniProt P15036 1-469)
T8 sequence: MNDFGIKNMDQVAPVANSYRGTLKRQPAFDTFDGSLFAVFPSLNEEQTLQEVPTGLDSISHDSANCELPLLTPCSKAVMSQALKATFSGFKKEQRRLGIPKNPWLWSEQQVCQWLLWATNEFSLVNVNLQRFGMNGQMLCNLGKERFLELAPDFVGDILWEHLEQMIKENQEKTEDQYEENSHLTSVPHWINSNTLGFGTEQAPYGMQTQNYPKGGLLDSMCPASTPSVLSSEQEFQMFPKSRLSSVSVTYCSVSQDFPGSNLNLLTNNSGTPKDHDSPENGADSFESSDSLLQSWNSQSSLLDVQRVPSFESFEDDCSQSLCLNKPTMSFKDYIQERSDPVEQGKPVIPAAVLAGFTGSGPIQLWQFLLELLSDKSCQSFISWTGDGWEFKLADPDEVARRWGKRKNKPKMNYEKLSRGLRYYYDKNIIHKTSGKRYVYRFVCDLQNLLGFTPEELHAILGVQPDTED
Method in brief: as §1

SPDEF = molecular target: T9, SPDEF (Homo sapiens, UniProt O95238 1-335)
T9 sequence: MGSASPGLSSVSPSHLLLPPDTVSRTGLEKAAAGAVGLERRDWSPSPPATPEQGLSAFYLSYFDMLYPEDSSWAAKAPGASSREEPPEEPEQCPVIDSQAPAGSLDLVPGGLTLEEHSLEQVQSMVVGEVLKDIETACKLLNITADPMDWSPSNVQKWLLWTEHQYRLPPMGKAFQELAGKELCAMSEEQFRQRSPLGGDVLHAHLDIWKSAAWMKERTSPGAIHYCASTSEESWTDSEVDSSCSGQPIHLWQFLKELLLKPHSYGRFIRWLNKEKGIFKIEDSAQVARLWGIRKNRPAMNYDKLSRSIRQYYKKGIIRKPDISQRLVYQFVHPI
Method in brief: as §1

ETV7 = molecular target: T10, ETV7 (Homo sapiens, UniProt Q9Y603 1-341)
T10 sequence: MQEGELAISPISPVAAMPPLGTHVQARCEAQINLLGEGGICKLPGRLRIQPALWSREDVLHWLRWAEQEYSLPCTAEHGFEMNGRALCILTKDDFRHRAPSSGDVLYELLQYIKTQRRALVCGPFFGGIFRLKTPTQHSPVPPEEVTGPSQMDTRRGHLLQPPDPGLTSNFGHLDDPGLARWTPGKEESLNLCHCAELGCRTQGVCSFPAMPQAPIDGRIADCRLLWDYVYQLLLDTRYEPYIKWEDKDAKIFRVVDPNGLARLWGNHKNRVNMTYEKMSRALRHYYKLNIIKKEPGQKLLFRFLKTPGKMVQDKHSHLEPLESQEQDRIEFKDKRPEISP
Method in brief: as §1

ELF5 = molecular target: T11, ELF5 (Homo sapiens, UniProt Q9UKW6-2 1-255)
T11 sequence: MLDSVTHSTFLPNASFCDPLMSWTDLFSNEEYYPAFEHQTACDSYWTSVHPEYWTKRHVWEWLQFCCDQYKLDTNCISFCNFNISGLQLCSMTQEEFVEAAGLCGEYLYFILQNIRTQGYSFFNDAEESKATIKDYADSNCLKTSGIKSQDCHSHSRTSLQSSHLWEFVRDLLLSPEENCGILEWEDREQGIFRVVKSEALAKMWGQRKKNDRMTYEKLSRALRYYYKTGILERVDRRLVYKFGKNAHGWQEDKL
Method in brief: as §1

ETV3 = molecular target: T12, ETV3 (Homo sapiens, UniProt P41162-2 1-143)
T12 sequence: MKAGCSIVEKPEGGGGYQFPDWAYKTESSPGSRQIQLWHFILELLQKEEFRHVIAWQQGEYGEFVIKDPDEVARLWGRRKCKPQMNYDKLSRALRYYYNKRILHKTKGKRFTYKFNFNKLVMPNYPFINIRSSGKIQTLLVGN
Method in brief: as §1

ETV6 = ETV6 (Homo sapiens, UniProt P41212 1-452)
Chain of ETV6 (P41212 whole entry): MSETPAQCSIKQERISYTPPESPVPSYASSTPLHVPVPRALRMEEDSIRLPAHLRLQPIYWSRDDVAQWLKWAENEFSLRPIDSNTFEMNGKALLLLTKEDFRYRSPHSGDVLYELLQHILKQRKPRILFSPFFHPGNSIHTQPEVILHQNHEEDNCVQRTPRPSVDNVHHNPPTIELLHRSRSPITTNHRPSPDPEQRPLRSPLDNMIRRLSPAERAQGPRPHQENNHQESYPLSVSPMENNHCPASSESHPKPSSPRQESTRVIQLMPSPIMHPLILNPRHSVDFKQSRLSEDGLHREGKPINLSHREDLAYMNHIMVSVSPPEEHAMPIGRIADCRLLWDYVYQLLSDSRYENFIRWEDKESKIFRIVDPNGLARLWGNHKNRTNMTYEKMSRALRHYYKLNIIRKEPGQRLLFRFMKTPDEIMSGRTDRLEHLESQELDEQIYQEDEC
Method in brief: as §1

Row | Sequence | binding signal (FEV) | binding signal (ETV5) | binding signal (SPIC) | binding signal (ELF4) | binding signal (ELK4) | binding signal (ETV2) | binding signal (ELF3) | binding signal (ETV1) | binding signal (ERF) | binding signal (ETV3L) | binding signal (ETS2) | binding signal (SPDEF) | binding signal (ETV7) | binding signal (ELF5) | binding signal (ETV3) | binding signal (ETV6)
1 | CTGTCA | 1.03 fold enrichment (6-mer frequency, TF over GST control) | 1.06 fold enrichment (6-mer frequency, TF over GST control) | 1.27 fold enrichment (6-mer frequency, TF over GST control) | 1.13 fold enrichment (6-mer frequency, TF over GST control) | 1.27 fold enrichment (6-mer frequency, TF over GST control) | 1.19 fold enrichment (6-mer frequency, TF over GST control) | 1.16 fold enrichment (6-mer frequency, TF over GST control) | 1.14 fold enrichment (6-mer frequency, TF over GST control) | 1.17 fold enrichment (6-mer frequency, TF over GST control) | 1.22 fold enrichment (6-mer frequency, TF over GST control) | 1.14 fold enrichment (6-mer frequency, TF over GST control) | 1.06 fold enrichment (6-mer frequency, TF over GST control) | 1.12 fold enrichment (6-mer frequency, TF over GST control) | 1.14 fold enrichment (6-mer frequency, TF over GST control) | 1.09 fold enrichment (6-mer frequency, TF over GST control) | 1.1 fold enrichment (6-mer frequency, TF over GST control)
2 | CCAACG | 1.14 fold enrichment (6-mer frequency, TF over GST control) | 1.06 fold enrichment (6-mer frequency, TF over GST control) | 1.11 fold enrichment (6-mer frequency, TF over GST control) | 1.21 fold enrichment (6-mer frequency, TF over GST control) | 1.12 fold enrichment (6-mer frequency, TF over GST control) | 1.14 fold enrichment (6-mer frequency, TF over GST control) | 1.17 fold enrichment (6-mer frequency, TF over GST control) | 1.11 fold enrichment (6-mer frequency, TF over GST control) | 1.29 fold enrichment (6-mer frequency, TF over GST control) | 1.1 fold enrichment (6-mer frequency, TF over GST control) | 1.08 fold enrichment (6-mer frequency, TF over GST control) | 1.13 fold enrichment (6-mer frequency, TF over GST control) | 1.13 fold enrichment (6-mer frequency, TF over GST control) | 1.1 fold enrichment (6-mer frequency, TF over GST control) | 1.09 fold enrichment (6-mer frequency, TF over GST control) | 1.22 fold enrichment (6-mer frequency, TF over GST control)
